# Key:
# Experiment in all cases: DAPPL (digital affinity profiling via proximity ligation, sequencing); 10 mM Tris-HCl pH 7.5, 50 mM NaCl, 1 mM DTT, 4% glycerol, room temperature, 30 min; GST-TFs on glutathione beads, 16-mer random dsDNA library, 0.1% formaldehyde crosslink after washing; high values mean tight binding
# FEV = biological target: T1, FEV (Homo sapiens, UniProt Q99581 1-238); conditions: protein: recombinant; tags: N-terminal GST; dsDNA, one strand shown
# T1 sequence: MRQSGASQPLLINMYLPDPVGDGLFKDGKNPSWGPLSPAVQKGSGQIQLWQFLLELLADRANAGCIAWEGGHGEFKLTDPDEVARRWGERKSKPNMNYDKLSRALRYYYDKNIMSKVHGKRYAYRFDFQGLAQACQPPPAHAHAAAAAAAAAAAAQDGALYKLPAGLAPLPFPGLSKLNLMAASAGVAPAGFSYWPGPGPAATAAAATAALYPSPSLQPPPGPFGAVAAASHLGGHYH
# Outline: (§1)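 Binding signal is each hexamer's read frequency for a factor divided by its frequency in the tag-only sample. The factors were GST-fused human transcription factors from yeast, captured on glutathione beads, DNA-barcoded and pooled with that sample. Pools were incubated with 200 nmole of a random double-stranded 16-mer DNA library in Tris/NaCl/DTT/glycerol buffer at room temperature for 30 min, then washed, crosslinked with 0.1% formaldehyde, proximity-ligated with BsaI/T4 ligase (1 h, 37 °C), PCR-amplified and sequenced on an Illumina NextSeq500.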
# ETV5 = ETV5 (Homo sapiens, UniProt P41161 1-510); conditions: protein: recombinant; tags: N-terminal GST; dsDNA, one strand shown
# ETV5, sequence (P41161 whole entry): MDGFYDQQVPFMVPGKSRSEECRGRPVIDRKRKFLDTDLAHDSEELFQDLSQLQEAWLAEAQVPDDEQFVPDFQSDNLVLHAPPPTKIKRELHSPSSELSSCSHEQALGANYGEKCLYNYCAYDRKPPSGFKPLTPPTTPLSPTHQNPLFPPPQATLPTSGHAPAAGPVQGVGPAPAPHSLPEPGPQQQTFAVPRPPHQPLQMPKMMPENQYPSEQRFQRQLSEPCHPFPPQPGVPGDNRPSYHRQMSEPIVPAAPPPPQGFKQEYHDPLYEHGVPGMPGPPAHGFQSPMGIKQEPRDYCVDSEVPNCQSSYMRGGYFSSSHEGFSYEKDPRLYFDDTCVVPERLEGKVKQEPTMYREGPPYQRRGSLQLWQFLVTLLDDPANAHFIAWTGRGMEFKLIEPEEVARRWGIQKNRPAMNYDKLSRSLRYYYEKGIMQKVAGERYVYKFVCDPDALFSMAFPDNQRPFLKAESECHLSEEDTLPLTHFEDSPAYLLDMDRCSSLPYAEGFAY
# Outline: as §1
# HSF1 = HSF1 (Homo sapiens, UniProt Q00613 1-529); conditions: protein: recombinant; tags: N-terminal GST; chain copies: 3; dsDNA, one strand shown
# HSF1, sequence (Q00613 whole entry): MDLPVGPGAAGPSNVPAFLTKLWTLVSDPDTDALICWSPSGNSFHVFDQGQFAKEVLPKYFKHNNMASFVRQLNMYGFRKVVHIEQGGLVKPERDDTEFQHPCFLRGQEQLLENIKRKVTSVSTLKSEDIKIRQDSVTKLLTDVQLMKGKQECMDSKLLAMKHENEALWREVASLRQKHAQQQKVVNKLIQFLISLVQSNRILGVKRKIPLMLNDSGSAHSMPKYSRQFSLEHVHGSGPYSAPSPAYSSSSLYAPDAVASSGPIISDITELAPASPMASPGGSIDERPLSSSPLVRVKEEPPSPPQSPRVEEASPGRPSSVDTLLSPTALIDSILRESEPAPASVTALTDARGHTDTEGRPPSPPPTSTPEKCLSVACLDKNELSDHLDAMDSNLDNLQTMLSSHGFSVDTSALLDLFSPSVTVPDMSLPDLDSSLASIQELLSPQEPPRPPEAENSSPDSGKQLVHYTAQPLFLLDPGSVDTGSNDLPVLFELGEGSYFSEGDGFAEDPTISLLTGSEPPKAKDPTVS
# Outline: as §1
# SPIC = biological target: T2, SPIC (Homo sapiens, UniProt Q8N5J4 1-248); conditions: protein: recombinant; tags: N-terminal GST; dsDNA, one strand shown
# T2 sequence: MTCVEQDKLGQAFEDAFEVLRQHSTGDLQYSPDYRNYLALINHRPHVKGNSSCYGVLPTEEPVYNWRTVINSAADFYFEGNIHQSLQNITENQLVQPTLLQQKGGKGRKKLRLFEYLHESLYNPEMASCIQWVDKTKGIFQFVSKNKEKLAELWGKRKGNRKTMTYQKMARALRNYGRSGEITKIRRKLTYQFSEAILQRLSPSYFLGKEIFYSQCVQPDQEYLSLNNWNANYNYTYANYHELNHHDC
# Outline: as §1
# ELF4 = ELF4 (Homo sapiens, UniProt Q99607 1-663); conditions: protein: recombinant; tags: N-terminal GST; dsDNA, one strand shown
# ELF4, sequence (Q99607 whole entry): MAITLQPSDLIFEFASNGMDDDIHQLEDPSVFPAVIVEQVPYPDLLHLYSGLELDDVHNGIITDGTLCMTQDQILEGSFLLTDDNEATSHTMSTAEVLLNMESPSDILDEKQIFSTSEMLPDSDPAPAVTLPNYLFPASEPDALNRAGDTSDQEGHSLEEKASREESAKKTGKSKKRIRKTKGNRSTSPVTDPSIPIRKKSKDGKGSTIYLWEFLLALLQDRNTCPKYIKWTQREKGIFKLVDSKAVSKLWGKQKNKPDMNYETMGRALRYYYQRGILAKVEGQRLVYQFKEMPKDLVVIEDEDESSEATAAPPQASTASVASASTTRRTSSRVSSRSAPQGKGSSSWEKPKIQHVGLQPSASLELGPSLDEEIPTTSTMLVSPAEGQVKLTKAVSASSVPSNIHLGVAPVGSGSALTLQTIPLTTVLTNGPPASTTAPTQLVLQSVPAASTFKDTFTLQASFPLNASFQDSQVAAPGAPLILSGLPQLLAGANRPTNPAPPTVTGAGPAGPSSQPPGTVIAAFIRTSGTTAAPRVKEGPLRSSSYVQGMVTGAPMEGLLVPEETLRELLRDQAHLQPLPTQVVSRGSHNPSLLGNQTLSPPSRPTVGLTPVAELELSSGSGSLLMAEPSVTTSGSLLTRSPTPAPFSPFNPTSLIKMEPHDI
# Outline: as §1
# ELK4 = biological target: T3, ELK4 (Homo sapiens, UniProt P28324-2 1-405); conditions: protein: recombinant; tags: N-terminal GST; dsDNA, one strand shown
# T3 sequence: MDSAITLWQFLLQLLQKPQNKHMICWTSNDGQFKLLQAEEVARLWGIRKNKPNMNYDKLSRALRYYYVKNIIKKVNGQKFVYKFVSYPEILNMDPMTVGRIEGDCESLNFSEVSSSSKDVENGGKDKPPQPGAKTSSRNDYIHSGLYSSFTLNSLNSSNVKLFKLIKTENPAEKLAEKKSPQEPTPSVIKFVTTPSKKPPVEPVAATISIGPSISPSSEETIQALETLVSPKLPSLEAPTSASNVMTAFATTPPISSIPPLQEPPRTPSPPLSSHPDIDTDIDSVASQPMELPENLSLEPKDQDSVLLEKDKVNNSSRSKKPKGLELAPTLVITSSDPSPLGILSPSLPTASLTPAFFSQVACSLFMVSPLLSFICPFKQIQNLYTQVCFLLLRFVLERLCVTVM
# Outline: as §1
# ETV2 = biological target: T4, ETV2 (Homo sapiens, UniProt O00321 1-342); conditions: protein: recombinant; tags: N-terminal GST; dsDNA, one strand shown
# T4 sequence: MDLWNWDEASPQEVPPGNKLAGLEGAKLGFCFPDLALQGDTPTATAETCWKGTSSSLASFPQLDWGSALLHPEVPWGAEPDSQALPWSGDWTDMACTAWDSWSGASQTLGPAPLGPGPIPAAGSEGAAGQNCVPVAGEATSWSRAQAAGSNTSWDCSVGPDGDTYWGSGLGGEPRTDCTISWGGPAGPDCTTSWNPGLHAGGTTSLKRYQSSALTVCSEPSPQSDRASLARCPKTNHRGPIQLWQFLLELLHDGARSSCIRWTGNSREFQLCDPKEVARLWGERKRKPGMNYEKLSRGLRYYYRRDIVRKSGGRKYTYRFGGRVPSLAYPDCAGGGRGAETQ
# Outline: as §1
# ELF3 = biological target: T5, ELF3 (Homo sapiens, UniProt P78545 1-371); conditions: protein: recombinant; tags: N-terminal GST; dsDNA, one strand shown
# T5 sequence: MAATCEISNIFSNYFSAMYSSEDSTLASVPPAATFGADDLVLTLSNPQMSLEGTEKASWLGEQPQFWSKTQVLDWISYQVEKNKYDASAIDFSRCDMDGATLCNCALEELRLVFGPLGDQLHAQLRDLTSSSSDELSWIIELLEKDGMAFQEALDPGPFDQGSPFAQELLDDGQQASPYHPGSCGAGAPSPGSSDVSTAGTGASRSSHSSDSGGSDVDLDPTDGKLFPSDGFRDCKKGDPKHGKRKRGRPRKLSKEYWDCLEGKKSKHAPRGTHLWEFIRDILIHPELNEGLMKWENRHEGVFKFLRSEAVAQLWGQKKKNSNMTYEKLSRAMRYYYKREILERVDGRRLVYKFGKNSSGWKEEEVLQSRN
# Outline: as §1
# CRX = CRX (Homo sapiens, UniProt O43186 1-299); conditions: protein: recombinant; tags: N-terminal GST; dsDNA, one strand shown
# CRX, sequence (O43186 whole entry): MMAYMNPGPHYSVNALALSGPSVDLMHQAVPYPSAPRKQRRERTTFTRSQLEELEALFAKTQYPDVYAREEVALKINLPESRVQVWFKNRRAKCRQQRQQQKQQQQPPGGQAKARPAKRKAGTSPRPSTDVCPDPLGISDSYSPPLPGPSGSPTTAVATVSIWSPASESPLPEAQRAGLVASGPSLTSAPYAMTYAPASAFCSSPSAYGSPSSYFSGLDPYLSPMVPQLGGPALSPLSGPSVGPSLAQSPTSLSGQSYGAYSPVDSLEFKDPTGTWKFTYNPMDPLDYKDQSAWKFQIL
# Outline: as §1
# ETV1 = ETV1 (Homo sapiens, UniProt P50549 1-477); conditions: protein: recombinant; tags: N-terminal GST; dsDNA, one strand shown
# ETV1, sequence (P50549 whole entry): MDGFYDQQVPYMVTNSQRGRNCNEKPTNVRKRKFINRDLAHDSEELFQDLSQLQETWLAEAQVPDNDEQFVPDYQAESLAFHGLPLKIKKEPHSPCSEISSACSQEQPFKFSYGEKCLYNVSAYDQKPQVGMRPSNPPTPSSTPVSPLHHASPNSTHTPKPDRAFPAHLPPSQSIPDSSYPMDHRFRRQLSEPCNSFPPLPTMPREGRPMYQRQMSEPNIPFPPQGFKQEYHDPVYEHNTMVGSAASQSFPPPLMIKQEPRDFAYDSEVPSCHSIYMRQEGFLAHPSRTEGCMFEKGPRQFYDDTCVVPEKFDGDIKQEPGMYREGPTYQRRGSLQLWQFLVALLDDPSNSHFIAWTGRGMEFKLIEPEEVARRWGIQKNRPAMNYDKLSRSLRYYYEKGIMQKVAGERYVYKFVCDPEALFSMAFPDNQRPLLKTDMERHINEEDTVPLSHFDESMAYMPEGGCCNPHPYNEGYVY
# Outline: as §1
# ERF = biological target: T6, ERF (Homo sapiens, UniProt P50548 1-548); conditions: protein: recombinant; tags: N-terminal GST; dsDNA, one strand shown
# T6 sequence: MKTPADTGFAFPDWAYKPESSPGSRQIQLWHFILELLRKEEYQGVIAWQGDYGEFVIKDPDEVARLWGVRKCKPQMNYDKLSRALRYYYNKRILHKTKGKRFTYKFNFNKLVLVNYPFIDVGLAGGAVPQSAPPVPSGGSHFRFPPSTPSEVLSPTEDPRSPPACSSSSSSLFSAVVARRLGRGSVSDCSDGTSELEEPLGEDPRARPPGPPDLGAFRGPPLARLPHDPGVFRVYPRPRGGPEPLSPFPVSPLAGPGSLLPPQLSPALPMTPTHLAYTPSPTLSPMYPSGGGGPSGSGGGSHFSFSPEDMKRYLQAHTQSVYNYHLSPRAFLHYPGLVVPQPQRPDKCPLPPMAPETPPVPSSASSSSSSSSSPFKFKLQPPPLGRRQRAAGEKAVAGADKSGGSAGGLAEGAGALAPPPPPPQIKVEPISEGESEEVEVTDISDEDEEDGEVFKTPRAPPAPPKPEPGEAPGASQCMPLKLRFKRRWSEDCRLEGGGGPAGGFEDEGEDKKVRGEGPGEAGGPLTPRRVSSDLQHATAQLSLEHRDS
# Outline: as §1
# ETV3L = biological target: T7, ETV3L (Homo sapiens, UniProt Q6ZN32 1-361); conditions: protein: recombinant; tags: N-terminal GST; dsDNA, one strand shown
# T7 sequence: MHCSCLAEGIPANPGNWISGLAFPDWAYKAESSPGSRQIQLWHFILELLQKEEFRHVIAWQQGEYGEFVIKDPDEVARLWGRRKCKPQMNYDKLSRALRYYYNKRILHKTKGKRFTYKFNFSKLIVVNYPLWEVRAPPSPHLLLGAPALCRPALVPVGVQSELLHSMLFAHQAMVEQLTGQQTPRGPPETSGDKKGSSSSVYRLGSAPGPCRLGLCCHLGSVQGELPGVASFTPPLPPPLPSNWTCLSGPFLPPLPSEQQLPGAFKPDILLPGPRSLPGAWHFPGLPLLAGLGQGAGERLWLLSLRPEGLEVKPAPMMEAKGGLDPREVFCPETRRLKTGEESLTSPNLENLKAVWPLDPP
# Outline: as §1
# ETS2 = biological target: T8, ETS2 (Homo sapiens, UniProt P15036 1-469); conditions: protein: recombinant; tags: N-terminal GST; dsDNA, one strand shown
# T8 sequence: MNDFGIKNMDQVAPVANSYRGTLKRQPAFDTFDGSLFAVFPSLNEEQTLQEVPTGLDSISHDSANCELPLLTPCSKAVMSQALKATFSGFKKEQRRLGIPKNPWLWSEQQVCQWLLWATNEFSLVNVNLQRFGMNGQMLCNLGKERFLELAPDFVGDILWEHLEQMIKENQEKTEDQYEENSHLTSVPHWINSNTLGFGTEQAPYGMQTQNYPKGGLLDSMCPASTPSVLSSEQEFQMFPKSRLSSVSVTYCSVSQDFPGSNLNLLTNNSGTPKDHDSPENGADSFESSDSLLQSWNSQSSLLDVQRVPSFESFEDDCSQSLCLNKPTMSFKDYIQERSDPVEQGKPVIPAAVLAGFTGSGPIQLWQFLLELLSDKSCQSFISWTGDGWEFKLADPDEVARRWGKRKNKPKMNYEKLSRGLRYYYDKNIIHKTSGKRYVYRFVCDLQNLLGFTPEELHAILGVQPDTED
# Outline: as §1
# SPDEF = biological target: T9, SPDEF (Homo sapiens, UniProt O95238 1-335); conditions: protein: recombinant; tags: N-terminal GST; dsDNA, one strand shown
# T9 sequence: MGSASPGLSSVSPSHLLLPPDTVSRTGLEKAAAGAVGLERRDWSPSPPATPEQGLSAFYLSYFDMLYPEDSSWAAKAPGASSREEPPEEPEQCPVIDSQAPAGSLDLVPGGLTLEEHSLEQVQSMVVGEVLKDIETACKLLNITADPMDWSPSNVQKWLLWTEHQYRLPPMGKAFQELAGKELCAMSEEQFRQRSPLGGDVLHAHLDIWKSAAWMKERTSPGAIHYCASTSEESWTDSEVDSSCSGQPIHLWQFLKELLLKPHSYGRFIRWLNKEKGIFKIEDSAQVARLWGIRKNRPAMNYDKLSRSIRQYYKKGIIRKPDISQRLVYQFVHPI
# Outline: as §1
# ETV7 = biological target: T10, ETV7 (Homo sapiens, UniProt Q9Y603 1-341); conditions: protein: recombinant; tags: N-terminal GST; dsDNA, one strand shown
# T10 sequence: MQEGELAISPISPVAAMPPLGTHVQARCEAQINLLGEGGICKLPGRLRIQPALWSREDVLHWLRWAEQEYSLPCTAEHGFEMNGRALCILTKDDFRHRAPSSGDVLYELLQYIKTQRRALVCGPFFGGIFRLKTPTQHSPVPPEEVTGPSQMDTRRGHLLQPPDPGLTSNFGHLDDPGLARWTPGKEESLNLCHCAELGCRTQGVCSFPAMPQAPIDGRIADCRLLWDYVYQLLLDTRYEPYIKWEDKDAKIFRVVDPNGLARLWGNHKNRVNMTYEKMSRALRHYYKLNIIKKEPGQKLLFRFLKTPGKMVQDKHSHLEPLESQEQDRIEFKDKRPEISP
# Outline: as §1
# ELF5 = biological target: T11, ELF5 (Homo sapiens, UniProt Q9UKW6-2 1-255); conditions: protein: recombinant; tags: N-terminal GST; dsDNA, one strand shown
# T11 sequence: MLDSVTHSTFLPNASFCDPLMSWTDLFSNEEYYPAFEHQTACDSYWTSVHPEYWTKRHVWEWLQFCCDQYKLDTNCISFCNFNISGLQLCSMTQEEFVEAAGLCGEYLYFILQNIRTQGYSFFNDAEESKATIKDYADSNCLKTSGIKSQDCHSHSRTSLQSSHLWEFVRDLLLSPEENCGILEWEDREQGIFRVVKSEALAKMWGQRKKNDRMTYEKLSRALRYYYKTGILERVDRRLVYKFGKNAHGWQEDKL
# Outline: as §1
# ETV3 = biological target: T12, ETV3 (Homo sapiens, UniProt P41162-2 1-143); conditions: protein: recombinant; tags: N-terminal GST; dsDNA, one strand shown
# T12 sequence: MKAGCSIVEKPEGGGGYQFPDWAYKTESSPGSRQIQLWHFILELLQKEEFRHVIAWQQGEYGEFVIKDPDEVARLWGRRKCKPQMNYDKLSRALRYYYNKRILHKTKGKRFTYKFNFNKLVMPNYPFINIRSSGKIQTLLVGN
# Outline: as §1
# ETV6 = ETV6 (Homo sapiens, UniProt P41212 1-452); conditions: protein: recombinant; tags: N-terminal GST; dsDNA, one strand shown
# ETV6, sequence (P41212 whole entry): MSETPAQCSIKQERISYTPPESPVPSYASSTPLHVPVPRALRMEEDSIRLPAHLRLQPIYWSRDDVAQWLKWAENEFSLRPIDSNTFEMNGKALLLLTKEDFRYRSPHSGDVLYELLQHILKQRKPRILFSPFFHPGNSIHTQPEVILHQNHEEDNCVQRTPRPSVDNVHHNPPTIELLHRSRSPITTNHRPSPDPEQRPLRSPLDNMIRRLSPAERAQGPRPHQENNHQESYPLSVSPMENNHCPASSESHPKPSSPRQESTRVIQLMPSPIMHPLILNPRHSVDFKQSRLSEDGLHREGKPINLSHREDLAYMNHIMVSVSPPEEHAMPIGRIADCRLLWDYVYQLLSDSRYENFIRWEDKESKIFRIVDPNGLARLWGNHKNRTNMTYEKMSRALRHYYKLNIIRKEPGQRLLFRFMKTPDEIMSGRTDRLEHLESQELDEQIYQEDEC
# Outline: as §1
sequence,measurement,setting,value
TCCATC,binding signal,FEV,"1.21 fold enrichment (6-mer frequency, TF over GST control)"
same,binding signal,ETV5,"1.22 fold enrichment (6-mer frequency, TF over GST control)"
same,binding signal,HSF1,"1.16 fold enrichment (6-mer frequency, TF over GST control)"
same,binding signal,SPIC,"1.06 fold enrichment (6-mer frequency, TF over GST control)"
same,binding signal,ELF4,"1.13 fold enrichment (6-mer frequency, TF over GST control)"
same,binding signal,ELK4,"1.26 fold enrichment (6-mer frequency, TF over GST control)"
same,binding signal,ETV2,"1.32 fold enrichment (6-mer frequency, TF over GST control)"
same,binding signal,ELF3,"1.11 fold enrichment (6-mer frequency, TF over GST control)"
same,binding signal,CRX,"1.15 fold enrichment (6-mer frequency, TF over GST control)"
same,binding signal,ETV1,"1.17 fold enrichment (6-mer frequency, TF over GST control)"
same,binding signal,ERF,"1.17 fold enrichment (6-mer frequency, TF over GST control)"
same,binding signal,ETV3L,"1.31 fold enrichment (6-mer frequency, TF over GST control)"
same,binding signal,ETS2,"1.2 fold enrichment (6-mer frequency, TF over GST control)"
same,binding signal,SPDEF,"1.3 fold enrichment (6-mer frequency, TF over GST control)"
same,binding signal,ETV7,"1.2 fold enrichment (6-mer frequency, TF over GST control)"
same,binding signal,ELF5,"1.17 fold enrichment (6-mer frequency, TF over GST control)"
same,binding signal,ETV3,"1.22 fold enrichment (6-mer frequency, TF over GST control)"
same,binding signal,ETV6,"1.13 fold enrichment (6-mer frequency, TF over GST control)"

# From article PMC7862700, “An all-to-all approach to the identification of sequence-specific readers for epigenetic DNA modifications on cytosine”
